Bioassay records: PubChem, National Center for Advancing Translational Sciences (NCATS)
Rows were chosen to be rich in hits. Some 5.7% of all compounds tested hit in one or more screens of this group.
JMJD2E inh = qHTS Assay for Inhibitors of Human Jumonji Domain Containing 2E (JMJD2E). Lysine-specific demethylase 4E (Homo sapiens), B2RXH2. JMJD2E catalytic domain, FDH-coupled NADH fluorescence (FDH is formaldehyde dehydrogenase). Potency, µM (titrated, usually from 57.1 µM), for inactives: at the highest dose activity change, negative = inhibition, hits mostly inhibitors. 230,000 compounds, 1.6% hits; active means well fitted inhibition curve with a large enough effect, not every such curve was filed as active; inconclusive means small, poorly fitted or top-dose-only effect, or another doubt; inactive means no such curve, though single readings can be large or run the other way;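 further: potency means the concentration at half of the fitted maximal effect; 0% = wells with enzyme and -100% = buffer wells without enzyme; nearly all actives have a fitted effect of over 50% in size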
BAZ2B inh = qHTS Assay for Inhibitors of BAZ2B; Bromodomain adjacent to zinc finger domain protein 2B (Homo sapiens), Q9UIF8; AlphaScreen BAZ2B-H3K14Ac peptide displacement; Potency, µM (highest dose often 114 µM), without a hit: at the top dose activity change, negative = inhibition, usual class: inhibitors; 360,000 compounds, 4.4% hits; AID 504333, 2011; further: potency means the concentration at half of the fitted maximal effect; on the % scale 0 is the no-effect control and ±100 the full control effect; nearly all actives have a fitted effect of over 60% in size
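Multi-concentration screen (max 110 uM) measuring displacement of acetylated histone H3 peptide from BAZ2B by AlphaScreen, using 50 nM protein, 50 nM peptide and 10 ug/mL streptavidin donor plus Ni-chelate acceptor beads.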
PI5P4Ka inh = qHTS for Inhibitors of phosphatidylinositol 5-phosphate 4-kinase (PI5P4K). Phosphatidylinositol 5-phosphate 4-kinase type-2 alpha (Homo sapiens), P48426. PI5P4Kalpha enzyme, ADP-Glo luminescence, 60 min; active compounds read low. max response, %. 330,000 compounds, 1.2% hits; active means max response of -50% or lower; inconclusive means between -30% and -50%; inactive means -30% or higher; further: value at the top dose of about 77 µM; on the % scale 0 is the no-effect control and ±100 the full control effect
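Reactions run in 0.038 M HEPES pH 7.4, 0.28 mM EGTA, 0.1% CHAPS and 5% DMSO, with PI5P4Kalpha, substrate, compound and 5 microM ATP final, one hour at room temperature. Readout is ADP-Glo luminescence.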
L3MBTL1 block = qHTS Assay for the Inhibitors of L3MBTL1; AlphaScreen L3MBTL1–H3K9me1 peptide binding; Potency, µM (titrated, usually from 57.1 µM), for inactives: at the top dose activity, negative = inhibition, actives largely listed as inhibitors; 230,000 compounds, 0.66% hits; further: potency means the concentration at half of the fitted maximal effect; on the % scale 0 is the no-effect control and ±100 the full control effect; nearly all actives have a fitted effect of over 60% in size
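L3MBTL1 50 nM + b-AHA-H3(1-15)K9me1 75 nM, 30 min RT; compound added, 30 min RT; streptavidin donor/Ni-chelate acceptor beads 10 ug/mL each final, 30 min RT dark; AlphaScreen read.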
HP1b chromo inh = HTS for Inhibitors of HP1-beta Chromodomain Interactions with Methylated Histone Tails; Potency, µM (titrated, usually from 114 µM), inactives show top-dose activity change, negative = inhibition, usual class: inhibitors; 390,000 compounds, 0.56% hits; AlphaScreen HP1-beta / biotin-H3K9me3 peptide binding; Chromobox protein homolog 1 (Homo sapiens), P83916; further: potency means the concentration at half of the fitted maximal effect; nearly all actives have a fitted effect of over 70% in size
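HP1-beta protein (50 nM final) preincubated 30 min at room temperature with biotinylated H3(1-18)K9me3 peptide (50 nM) in PBS pH 7.4, 0.01% Tween-20, then compound added for 30 min. AlphaScreen streptavidin donor/nickel chelate acceptor beads (10 ug/mL final), 30 min dark, luminescence read.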
JMJD2A Tudor inh = qHTS Assay for Inhibitors of JMJD2A-Tudor Domain; Lysine-specific demethylase 4A (Homo sapiens), O75164; AlphaScreen JMJD2A-Tudor / H3K4me3 peptide binding; Potency, µM (doses to about 114 µM), for the others: at the highest dose activity change, negative = inhibition, actives largely listed as inhibitors; 390,000 compounds, 4.4% hits; AID 504339, 2011; further: potency means the concentration at half of the fitted maximal effect; on the % scale 0 is the no-effect control and ±100 the full control effect; nearly all actives have a fitted effect of over 50% in size
* = called active by the depositor; [ ] = dose if it differs, or a comment. Unless noted, the call rests on the fitted dose curve; in most records, active means well fitted inhibition curve with a large enough effect; inconclusive means small, poorly fitted or top-dose-only effect; inactive means no such curve, though single readings can be large or run the other way.

For Cc1ccc(C)c(S(=O)(=O)Nc2cc(SCC(=O)O)c(O)c3ccccc23)c1 the results were JMJD2E inh 12.0%, BAZ2B inh 20µM*, PI5P4Ka inh inconclusive, L3MBTL1 block inconclusive, HP1b chromo inh inconclusive and JMJD2A Tudor inh 39.8µM*.
Screening CCN(CCCc1ccccc1)CCCc1ccccc1 returned JMJD2E inh 8.91µM*, BAZ2B inh inconclusive, PI5P4Ka inh 6.2, L3MBTL1 block 8.6%, HP1b chromo inh -9.1% and JMJD2A Tudor inh 22.4µM*.
CCN(CC)CCN(C(=O)c1ccc(C(=O)OC)cc1)c1nc2ccc(Cl)cc2s1 was read as BAZ2B inh -3.0%, HP1b chromo inh 21.7% and JMJD2A Tudor inh inconclusive.
`COc1cc(/C=C2\C(=N)N3N=C(S(C)(=O)=O)SC3=NC2=O)cc(OC)c1OCCOc1cccc(C)c1` gave BAZ2B inh inconclusive, PI5P4Ka inh inconclusive, HP1b chromo inh -15.3% and JMJD2A Tudor inh inconclusive.
`CC1=C(C(=O)OCc2ccccc2)C(c2cccc([N+](=O)[O-])c2)NC(=O)N1C` (configuration not stated) gave BAZ2B inh 2.6%, PI5P4Ka inh -0.9, L3MBTL1 block 19.1%, HP1b chromo inh 3.3% and JMJD2A Tudor inh inconclusive.
COc1ccccc1OCCCCNC(C)(C)C was read as JMJD2E inh 2.9%, L3MBTL1 block 1.8%, HP1b chromo inh 7.5% and JMJD2A Tudor inh -11.0%.
Screening C[C@@H](N)C(=O)O returned JMJD2E inh 2.0%.
Screening Cc1cccc(C(=O)NC(=S)Nc2ccc(N3CCOCC3)cc2)c1 returned JMJD2E inh 1.4%, BAZ2B inh 31.6µM*, PI5P4Ka inh -0.4, L3MBTL1 block -22.2%, HP1b chromo inh inconclusive and JMJD2A Tudor inh inconclusive.
Screening CCN1C[C@@H]2[C@@H]3C(=O)N(Cc4ccccc4)C(=O)[C@@H]3[C@](CC)(C1=O)N2C(=O)c1ccc(C(F)(F)F)cc1 returned PI5P4Ka inh -0.1, L3MBTL1 block 0.5%, HP1b chromo inh 50.7% and JMJD2A Tudor inh -9.1%.
Cc1cccc(-c2nc(C#N)c(N3CCCCCC3)o2)c1 was read as JMJD2E inh inconclusive, BAZ2B inh 12.6µM*, HP1b chromo inh inconclusive and JMJD2A Tudor inh inconclusive.
CCc1ccc(CN(C)C(=O)c2cc(COc3cncc(Cl)c3)on2)cc1 was read as PI5P4Ka inh 6.1.
For C=CCn1c(C(CCCC)CC(O)COCCC)n[nH]c1=S (configuration not stated) the results were JMJD2E inh 0.9%, BAZ2B inh 13.7%, PI5P4Ka inh 0.9, L3MBTL1 block -14.8%, HP1b chromo inh 43.8% and JMJD2A Tudor inh -3.0%.
Screening Cc1ccc(S(=O)(=O)Nc2c(O)ccc3ccccc23)cc1 returned PI5P4Ka inh -27.3, HP1b chromo inh inconclusive and JMJD2A Tudor inh inconclusive.
Screening O=[N+]([O-])c1ccc(S(=O)(=O)N(CCCN2CCOCC2)Cc2cccs2)cc1 returned JMJD2E inh inconclusive, BAZ2B inh 50.1µM*, PI5P4Ka inh 0.4, HP1b chromo inh 7.0% and JMJD2A Tudor inh 79.4µM*.
Screening CCOC(=O)C1=CCN(S(=O)(=O)c2ccccc2Cl)C1c1cccc(C)c1 (configuration not stated) returned PI5P4Ka inh 0.3.
`COC(=O)COc1ccc(-c2nccc(-c3ccc(Br)cc3)n2)cc1` gave BAZ2B inh 4.1%, PI5P4Ka inh -16.0, HP1b chromo inh 9.5% and JMJD2A Tudor inh 15.8µM*.
For Cn1c(SSc2ccc(-c3cccnc3)n2C)ccc1-c1cccnc1 the results were PI5P4Ka inh 2.0, HP1b chromo inh inconclusive and JMJD2A Tudor inh 50.1µM*.
`COc1ccc(S(=O)(=O)N2CCC(N3CCCCC3)CC2)cc1` gave JMJD2E inh -28.4%, BAZ2B inh 70.8µM*, PI5P4Ka inh -3.3, L3MBTL1 block -22.6%, HP1b chromo inh inconclusive and JMJD2A Tudor inh 8.91µM*.
For CCOc1ccc(/C=C/C(=O)Nc2sc3c(c2C(=O)OC)C(C(=O)OC)CC3)cc1 (configuration not stated) the results were BAZ2B inh inconclusive, HP1b chromo inh inconclusive and JMJD2A Tudor inh 56.2µM*.
CCCCN=C1NN=C(c2cc3ccccc3o2)CS1 was read as JMJD2E inh 25.1µM*, BAZ2B inh -38.8%, PI5P4Ka inh -18.4, L3MBTL1 block -16.6%, HP1b chromo inh inconclusive and JMJD2A Tudor inh inconclusive.
Screening COc1ccc(S(=O)(=O)n2oc(=O)cc2-c2ccccc2)cc1OC returned JMJD2E inh inconclusive, BAZ2B inh 56.2µM*, PI5P4Ka inh -6.9, HP1b chromo inh 4.1% and JMJD2A Tudor inh 35.5µM*.
C/C(=N\Nc1nc(C)cc(C)n1)c1ccc(N2CCOCC2)cc1 was read as JMJD2E inh 15.3%, BAZ2B inh -9.9%, PI5P4Ka inh -7.9, L3MBTL1 block 0.6%, HP1b chromo inh 34.5% and JMJD2A Tudor inh -21.0%.
O=C(/C=C/c1ccc(O)c(O)c1)c1ccccc1O was read as JMJD2E inh 25.1µM*, BAZ2B inh 39.8µM*, PI5P4Ka inh -0.8, L3MBTL1 block -3.9%, HP1b chromo inh 44.7µM* and JMJD2A Tudor inh 3.55µM*.
For N#Cc1c(NC(=O)/C=C/c2ccco2)sc2c1CCCC2 the results were JMJD2E inh inconclusive, BAZ2B inh inconclusive, PI5P4Ka inh -62.9*, L3MBTL1 block -19.3%, HP1b chromo inh 6.9% and JMJD2A Tudor inh -26.9%.
Screening COc1cc(C(=O)NCCC2=CCCCC2)ccc1OCc1c(C)noc1C returned BAZ2B inh 4.4%, PI5P4Ka inh 7.3, L3MBTL1 block 9.4%, HP1b chromo inh 8.9% and JMJD2A Tudor inh -3.4%.
For COc1ccccc1C(=O)Nc1ccc(N2CCN(Cc3ccccc3)CC2)cc1 the results were JMJD2E inh 3.5%, BAZ2B inh 44.7µM*, PI5P4Ka inh -3.2, L3MBTL1 block -6.2%, HP1b chromo inh inconclusive and JMJD2A Tudor inh inconclusive.
